# Bioassay records (PubChem)
# KLF5 inh: KLF5 expression inhibitors, primary screen, DLD-1 cells, luminescence; DLD-1 KLF5 promoter-luciferase reporter; inhibition, % at 5 µM; 290,000 compounds, 0.23% hits; AID 1700, 2009;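 active = inhibition above a per-plate limit of that plate's mean compound inhibition plus 3 SD, cut at about 60% in these data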;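 also: higher means less KLF5 promoter-driven luciferase light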
# BaF3 parental: parental Ba/F3 cell viability inhibition, counter-screen for JAK2V617F inhibitor project, murine pro-B, CellTiter-Glo luminescence. 220,000 compounds, 1.1% hits. CellTiter-Glo ATP luminescence. inhibition, % at 5.6 µM;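 active = inhibition above a per-campaign cutoff, the mean inhibition of all tested compounds plus 3 SD, cut at about 27% in these data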
# APP transl inh: inhibitors of APP translation via 5'UTR reporter, primary screen, APP 5'UTR luciferase, SH-SY5Y cells; 190,000 compounds, 0.82% hits; AID 1285, 2008; SH-SY5Y APP 5'UTR-luciferase reporter, luminescence; inhibition, % at 2 µM;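 active = inhibition above a set limit, derived from the sample mean plus 3 SD, cut at about 45% in these data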
# IEC-6 tox-1: cytotoxicity in IEC-6 intestinal epithelial cells, primary screen, cytotoxicity control for KLF5 inhibitor project, cell-based, luminescence; inhibition, % at 5 µM; AID 1825, 2009; 290,000 compounds, 0.78% hits; IEC-6 cytotoxicity, luminescence viability
# Ba/F3 V617F tox: reduced viability of JAK2V617F-dependent Ba/F3 cells, primary screen, JAK2V617F inhibitor project, cell-based, Ba/F3 EpoR-JAK2V617F, luminescence; ATP luminescence; inhibition, % at 5.6 µM; 220,000 compounds, 1.1% hits; AID 1446, 2008;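 active = inhibition above the campaign mean plus 3 SD over all tested compounds, cut at about 24% in these data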;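 also: cytokine-independent growth of Ba/F3 cells driven by EpoR plus mutant JAK2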
# aSyn 5UTR inh: MLPCN primary screen, SNCA 5' untranslated region; AID 1813, 2009; inhibition, % (tested at 7.5 µM); alpha-synuclein 5'UTR reporter, inhibitor activity; 300,000 compounds, 0.82% hits; in the data active = inhibition above about 60%;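 also: H4 neuroglioblastoma cells stably carrying SNCA 5'UTR luciferase fusion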
# BaF3 parental 2: parental Ba/F3 cell viability inhibition, counter-screen for JAK2V617F inhibitor project, murine pro-B, CellTiter-Glo luminescence; 580 compounds, 31% hits; shares compounds with Ba/F3 V617F tox; AID 1520, 2009; inhibition, % at 5.6 µM; cells kept alive by added IL-3;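 active = cell growth inhibition above the hit limit set in the earlier mutant JAK2 cell screen, cut at about 27% in these data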
# JAK2V617F conf: viability loss in Ba/F3 EpoR-JAK2V617F cells, confirmation, JAK2V617F inhibitor project, cell-based, luminescence, triplicate; inhibition, % at 5.6 µM; CellTiter-Glo luminescence; 580 compounds, 66% hits; shares compounds with Ba/F3 V617F tox; AID 1521, 2009;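 active = mean inhibition above the hit cutoff derived in the earlier primary screen, cut at about 25% in these data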;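 also: higher means lower luminescence from reduced cell ATP and viability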
# KLF5 confirm: KLF5 expression inhibitors, confirmation, DLD-1 cells, luminescence; 610 compounds, 79% hits; shares compounds with KLF5 inh; inhibition, % at 4 µM; DLD-1 KLF5 promoter firefly luciferase reporter;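 active = inhibition above a set limit taken from the earlier primary screen, cut at about 63% in these data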
# IEC-6 tox-2: cytotoxicity in rat IEC-6 cells, cytotoxicity control for KLF5 inhibitor project, cell-based, luminescence, triplicate. IEC-6 rat intestinal cells, viability luminescence. 610 compounds, 56% hits. shares compounds with KLF5 inh. inhibition, % at 4 µM; in the data active = inhibition above about 23%;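 also: cells exposed to compounds for 48 hours before viability read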
# IEC-6 cytotox cf: cytotoxic compounds in IEC-6 epithelial cells, confirmation, cytotoxicity control, cell-based, luminescence; shares compounds with IEC-6 tox-1; inhibition, % at 5 µM; 1,900 compounds, 63% hits; IEC-6 rat intestinal epithelial viability
# Numbers stand for hits; 0 = inactive; ? = inconclusive; - = not tested or not shown. Rows were chosen to be rich in hits. Some 2.2% of all compounds tested hit in one or more screens of this group. Rule as the data show it, unless noted: active = inhibition above about 22%; inactive = the rest.
SMILES,KLF5 inh,BaF3 parental,APP transl inh,IEC-6 tox-1,Ba/F3 V617F tox,aSyn 5UTR inh,others
CCC(C)C(NC(=O)CCCNC(=O)CCC(=O)OC1O[C@H]2OC3(C)CC[C@H]4[C@H](C)CCC(C1C)C24OO3)C(=O)O (some centres undefined),83.2,-,-,34.4,-,0,KLF5 confirm=84.2;IEC-6 tox-2=41.4;IEC-6 cytotox cf=26.4
CN(C)c1ccc(/C=C/c2cc[n+](C)c3ccccc23)cc1,0,82.0,0,28.2,101.0,-,IEC-6 cytotox cf=0
Cc1ccc(N=Nc2c(O)[nH]c(=O)[nH]c2=O)c([N+](=O)[O-])c1,0,0,0,0,0,0,
COc1cc2c(cc1OC)[C@@H]1C(=O)c3ccc4c(c3O[C@@H]1CO2)C[C@H](C(C)C)O4,0,65.3,-,34.6,71.1,0,IEC-6 cytotox cf=24.8
Clc1cccc(C2NCc3ccccc3-n3cccc32)c1 (centres undefined),0,0,-,0,0,0,
Cc1nn(Cc2ccccc2Cl)c(C)c1C(=O)OCC(=O)NC1CCS(=O)(=O)C1 (centres undefined),0,0,0,0,0,0,
CC(=O)OC(C)(C)/C=C/C(=O)C(C)(O)C1[C@H](O)C[C@@]2(C)C3CC=C4C(CC[C@@H](O)C4(C)C)[C@]3(CO)C(=O)C[C@]12C (some centres undefined),90.3,-,-,99.3,-,86.1,KLF5 confirm=93.3;IEC-6 tox-2=96.3;IEC-6 cytotox cf=97.1
CN(C)C(=S)SSC(=S)N(C)C,0,0,95,102,39,0,BaF3 parental 2=0;JAK2V617F conf=99
CC(C)Cc1nnc(NC(=O)CCC(=O)N2CCC3(CC2)OCCO3)s1,0,0,-,0,0,0,
O=C(Nc1nccs1)C(Cl)(Cl)Cl,0,0,0,0,0,0,
O=c1[nH]c(=O)n(Cc2ccccc2Cl)c(O)c1/C=C1/C=CC=N1,0,0,0,0,0,0,
Cc1c(C(=O)c2cccc3ccccc23)c2cccc3c2n1[C@H](CN1CCOCC1)CO3,-,-,-,-,-,0,
CCn1c(O)c(C=NCCN2CCOCC2)c(=O)[nH]c1=S,0,0,-,0,0,0,
CC[n+]1c(/C=C/C=C/c2ccc(N(C)C)cc2)sc2ccccc21,0,91.9,-,37.2,99.3,?,IEC-6 cytotox cf=58.1
Oc1ccc(C2=CCNCC2)cc1O,-,-,-,-,-,0,
CN(C)C(=O)Oc1ccc(OCc2nc3ccccc3[nH]2)cc1,0,0,0,0,24,0,BaF3 parental 2=31;JAK2V617F conf=34
O=C(Cc1ccccc1)OCCNC(=O)c1cccnc1,0,0,0,0,0,0,
C/C=C(\C)C(=O)N[C@@H](c1ccccc1)[C@@H](O)C(=O)O[C@H]1C[C@@]2(O)[C@@H](OC(=O)c3ccccc3)C3[C@](C)(C(=O)[C@H](OC(C)=O)C(=C1C)C2(C)C)[C@H](O)C[C@H]1OC[C@@]31OC(C)=O (some centres undefined),64,-,-,88,-,110,KLF5 confirm=86;IEC-6 tox-2=71;IEC-6 cytotox cf=79
COc1cc(C)c(CNCCc2c[nH]c3ccccc23)cc1C,0,-,-,24.4,-,0,IEC-6 cytotox cf=0
N#Cc1ccc(Cn2cc(C=O)c3ccccc32)cc1,0,-,-,0,-,0,
CCCN1CCC(NC2CCC(O)CC2)CC1 (centres undefined),0,-,-,0,-,0,
C/C=C(\C)C(=O)N[C@@H](c1ccccc1)[C@@H](O)C(=O)O[C@H]1C[C@@]2(O)[C@@H](OC(=O)c3ccccc3)C3[C@](C)(C(=O)[C@H](OC(C)=O)C(=C1C)C2(C)C)[C@@H](O)C[C@H]1OC[C@@]31OC(C)=O (some centres undefined),63.9,-,-,87.7,-,104.0,KLF5 confirm=87.9;IEC-6 tox-2=78.0;IEC-6 cytotox cf=72.0
O=c1nc(/C=C/c2ccc(Cl)cc2Cl)cc(C(F)(F)F)[nH]1,0,-,-,0,-,0,
Nc1cc(Cl)c2nonc2c1[N+](=O)[O-],0,0,96.2,69.3,47.0,-,IEC-6 cytotox cf=29.9
Cc1ccccc1-n1c(/C=C/c2ccccn2)nc2ccccc2c1=O,0,0,-,0,0,0,
SMILES,KLF5 inh,BaF3 parental,APP transl inh,IEC-6 tox-1,Ba/F3 V617F tox,aSyn 5UTR inh,others
COC(=O)c1ccc(CC(C(=O)c2ccccc2)N(C)C)cc1 (centres undefined),0,-,-,0,-,0,
CCCC[N+]12CCC(CC1)C(=C(c1ccccc1)c1ccccc1)C2,0,0,0,0,0,0,
CCn1nc(/C=C/c2ccccc2)nc2c(=O)n(C)c(=O)nc1-2,0,0,0,102.0,44.0,0,BaF3 parental 2=103.1;JAK2V617F conf=98.8;IEC-6 cytotox cf=104.2
c1ccc2c(CN3CCCCCCC3)c[nH]c2c1,0,38.0,0,0,48.7,0,
CCOP(=O)(OCC)Oc1cc(C)c(N(C)C)c(C)c1,0,0,-,0,0,0,
CCOc1ccc(N2C(=O)/C(=C\c3cccs3)C(=O)NC2=S)cc1,0,0,0,0,63,0,BaF3 parental 2=0;JAK2V617F conf=0
C=C(C=O)CC1CC(O)[C@]2(C)OC3CC4OC5C[C@]6(C)O[C@]7(C)CCC8OC9C[C@]%10(C)OC%11C(C)=CC(=O)OC%11CC%10OC9C[C@@H](C)C8OC7CC6O[C@]5(C)CC5OC5C4OC3CC2O1 (some centres undefined),0,96.7,96.2,0,96.5,114.2,
CC(=O)N1CC(=O)Nc2ccc(C)cc2C1c1ccccc1 (centres undefined),0,-,-,0,-,0,
CNCCc1c[nH]c2ccccc12,0,0,0,0,0,0,
CC(C)[C@H]1C(=O)O[C@H](C(C)C)C(=O)N(C)[C@@H](C(C)C)C(=O)O[C@H](C(C)C)C(=O)N(C)[C@@H](C(C)C)C(=O)O[C@H](C(C)C)C(=O)N1C,69.9,76.8,0,89.2,98.5,85.7,KLF5 confirm=0;IEC-6 tox-2=0;IEC-6 cytotox cf=54.0
C/C1=C\[C@@H](C)C/C=C/[C@H]2[C@@H]3O[C@]3(C)[C@@H](C)[C@H]3[C@H](Cc4c[nH]c5ccccc45)NC(=O)[C@]32C(=O)/C=C/C(=O)[C@@H]1O,0,63.0,83.8,90.6,65.2,81.1,IEC-6 cytotox cf=66.3
Cc1cccc(-n2c(O)c(/C=C3/C(c4ccccc4)=Nc4ccccc43)c(=O)[nH]c2=O)c1,0,74,-,70,82,0,IEC-6 cytotox cf=58
COc1cc(C(=O)N/N=C/C23CC[C@@H](O)CC2(O)CC[C@@H]2[C@@H]3CCC3(C)C(C4=CC(=O)OC4)CCC23O)ccc1O (some centres undefined),0,0,-,0,0,0,
